# Source: article PMC11062922 (Nature Chemical Biology, 2023)
# Like-named read-outs stand apart in the source and are kept apart here.
# Legend:
# Design in all cases: species or system human, MV4-11 + K-562 + COLO205 + SK-N-BE2 + OVCAR-8
# FECH = settings: read-out: apparent Kd, n = 1
# VDAC3 = settings: read-out: apparent Kd; compound concentrations: 100 nM and 1000 nM (sheet 'Samples'), CATDS: 0.46722570663248902; n = 1
# EGFR = settings: read-out: apparent Kd, n = 1
# MAP2K5 = settings: read-out: apparent Kd, n = 1
# RIPK2 = settings: read-out: apparent Kd, n = 1
# YES1 = settings: read-out: apparent Kd, n = 1
# EPHB6 = settings: read-out: apparent Kd; compound concentrations:100 nM and 1000 nM (sheet 'Samples'); n = 1
# NQO2 = settings: read-out: apparent Kd; compound concentrations:100 nM and 1000 nM (sheet 'Samples'); n = 1
# ERBB3 = settings: read-out: apparent Kd; compound concentrations: 100 nM and 1000 nM (sheet 'Samples'), CATDS: 6.7979180467830594E-2; n = 1
# FYN = settings: read-out: apparent Kd, compound concentrations: 100 nM and 1000 nM (sheet 'Samples'), n = 1
# HCK = settings: read-out: apparent Kd; compound concentrations: 100 nM and 1000 nM (sheet 'Samples'), CATDS: 0.242489240886436; n = 1
# LCK = settings: read-out: apparent Kd; compound concentrations: 100 nM and 1000 nM (sheet 'Samples'), CATDS: 0.10096254508192699; n = 1
# LYN = settings: read-out: apparent Kd; compound concentrations: 100 nM and 1000 nM (sheet 'Samples'), CATDS: 8.32238060167768E-2; n = 1
# RIPK3 = settings: read-out: apparent Kd, compound concentrations: 100 nM and 1000 nM (sheet 'Samples'), n = 1
# SRC = settings: read-out: apparent Kd; compound concentrations: 100 nM and 1000 nM (sheet 'Samples'), CATDS: 0.138583252116979; n = 1
# FLT3 = settings: read-out: apparent Kd; compound concentrations: 100 nM and 1000 nM (sheet 'Samples'), CATDS: 0.119493571435742; n = 1
# MELK = settings: read-out: apparent Kd; compound concentrations: 100 nM and 1000 nM (sheet 'Samples'), CATDS: 0.102611877302843; n = 1
# MERTK = settings: read-out: apparent Kd; compound concentrations: 100 nM and 1000 nM (sheet 'Samples'), CATDS: 0.11247191939654499; n = 1
# PDGFRB = settings: read-out: apparent Kd; compound concentrations: 100 nM and 1000 nM (sheet 'Samples'), CATDS: 0.104628993679762; n = 1
# RET = settings: read-out: apparent Kd, compound concentrations: 100 nM and 1000 nM (sheet 'Samples'), n = 1
# SIK2 = settings: read-out: apparent Kd; compound concentrations: 100 nM and 1000 nM (sheet 'Samples'), CATDS: 0.136273413737004; n = 1
# PIK3CG = settings: read-out: apparent Kd; compound concentrations: 100 nM and 1000 nM (sheet 'Samples'), CATDS: 0.25285428644367502; n = 1
# EIF5B = settings: read-out: apparent Kd; compound concentrations: 100 nM and 1000 nM (sheet 'Samples'), CATDS: 0.290212668862731; n = 1
# PLK1 = settings: read-out: apparent Kd, n = 1
# NTRK1 = settings: read-out: apparent Kd; compound concentrations:100 nM and 1000 nM (sheet 'Samples'); n = 1
# PDXK = settings: read-out: apparent Kd; compound concentrations:100 nM and 1000 nM (sheet 'Samples'); n = 1
# NQO1 = settings: read-out: apparent Kd, n = 1
# EPHA1 = settings: read-out: apparent Kd; compound concentrations: 100 nM and 1000 nM (sheet 'Samples'), CATDS: 0.14534883893422801; n = 1
# EPHB3 = settings: read-out: apparent Kd; compound concentrations: 100 nM and 1000 nM (sheet 'Samples'), CATDS: 9.8269686784854801E-2; n = 1
# TGFBR2 = settings: read-out: apparent Kd; compound concentrations: 100 nM and 1000 nM (sheet 'Samples'), CATDS: 0.121800483782391; n = 1
# IARS = settings: read-out: apparent Kd; compound concentrations:100 nM and 1000 nM (sheet 'Samples'); n = 1
# PIK3CD = settings: read-out: apparent Kd; compound concentrations:100 nM and 1000 nM (sheet 'Samples'); n = 1
# [1] = compound concentrations:100 nM and 1000 nM (sheet 'Samples')
structure (smiles),measurement,setting,value
Cc1nnc(-c2cccc(-c3ccc(C(=O)NCC4CC4)cc3)c2)o1 [GW734508X],potency estimated from few doses,"FECH; compound concentrations: 100 nM and 1000 nM (sheet 'Samples'), CATDS: 0.53771916993111701",1500 nM
same,potency estimated from few doses,VDAC3,1990 nM
COc1cc2ncnc(Nc3ccc4c(cnn4Cc4ccccc4)c3)c2cc1OC.Cl [GW282449A],potency estimated from few doses,EGFR; [1],1.29 nM
same,potency estimated from few doses,MAP2K5; [1],1120 nM
same,potency estimated from few doses,RIPK2; [1],210 nM
same,potency estimated from few doses,YES1; [1],1110 nM
Cc1cc(-c2ccccn2)cc(C)c1/C=C/c1cncc(-c2nn[nH]n2)c1.Cl [GW459057A],potency estimated from few doses,EPHB6,162 nM
same,potency estimated from few doses,NQO2,1420 nM
O=C(NCCCN1CCOCC1)c1cccc(Nc2nccc(Nc3ccc(Oc4ccccc4)cc3)n2)c1 [GW663929X],potency estimated from few doses,ERBB3,1550 nM
same,potency estimated from few doses,FYN; CATDS: 0.114580255038188,343 nM
same,potency estimated from few doses,HCK,96.7 nM
same,potency estimated from few doses,LCK,455 nM
same,potency estimated from few doses,LYN,756 nM
same,potency estimated from few doses,"MAP2K5; compound concentrations: 100 nM and 1000 nM (sheet 'Samples'), CATDS: 7.7428617985082396E-2",947 nM
same,potency estimated from few doses,"RIPK2; compound concentrations: 100 nM and 1000 nM (sheet 'Samples'), CATDS: 0.16454989385531299",175 nM
same,potency estimated from few doses,RIPK3; CATDS: 6.5605703607897303E-2,1820 nM
same,potency estimated from few doses,SRC,236 nM
same,potency estimated from few doses,"YES1; compound concentrations: 100 nM and 1000 nM (sheet 'Samples'), CATDS: 0.11029012837176901",373 nM
COc1cc2c(cc1OC)C(=C(Nc1ccccc1)c1cccc(CN)c1)C(=O)N2 [BIBF0846CL],potency estimated from few doses,"FECH; compound concentrations: 100 nM and 1000 nM (sheet 'Samples'), CATDS: 0.35888442724353598",62.1 nM
same,potency estimated from few doses,FLT3,829 nM
same,potency estimated from few doses,MELK,1410 nM
same,potency estimated from few doses,MERTK,1010 nM
same,potency estimated from few doses,PDGFRB,1310 nM
same,potency estimated from few doses,RET; CATDS: 0.43241388330783698,45.3 nM
same,potency estimated from few doses,SIK2,560 nM
COc1ccc2ncnc(Nc3ccc(OCc4ccccc4)cc3)c2c1.Cl [GI261520A],potency estimated from few doses,"EGFR; compound concentrations: 100 nM and 1000 nM (sheet 'Samples'), CATDS: 0.82087147453604603",67.2 nM
same,potency estimated from few doses,PIK3CG,1240 nM
same,potency estimated from few doses,"RIPK2; compound concentrations: 100 nM and 1000 nM (sheet 'Samples'), CATDS: 0.26130568040748398",1100 nM
COc1ccc(COc2cc(-n3cnc4ccccc43)sc2C(N)=O)cc1 [GSK1024304A],potency estimated from few doses,EIF5B,1710 nM
same,potency estimated from few doses,"FECH; compound concentrations: 100 nM and 1000 nM (sheet 'Samples'), CATDS: 0.34999062122036301",1150 nM
same,potency estimated from few doses,"PLK1; compound concentrations: 100 nM and 1000 nM (sheet 'Samples'), CATDS: 0.37077800289250101",1030 nM
Cl.c1ccc(Cc2nc3ccc(Nc4ncnc5ccccc45)cc3[nH]2)cc1 [GR269666A_KCGS],potency estimated from few doses,EGFR; [1],76 nM
same,potency estimated from few doses,NTRK1,1110 nM
same,potency estimated from few doses,PDXK,1550 nM
CN(C)C(=O)O[C@@H]1CN[C@@H](C#Cc2cc3ncnc(Nc4ccc(OCc5cccc(F)c5)c(Cl)c4)c3s2)C1 [GSK238063A],potency estimated from few doses,"EGFR; compound concentrations: 100 nM and 1000 nM (sheet 'Samples'), CATDS: 0.84282841422731203",175 nM
same,potency estimated from few doses,"NQO1; compound concentrations: 100 nM and 1000 nM (sheet 'Samples'), CATDS: 0.35542679551124801",1700 nM
Cn1cncc1-c1cc2c(Nc3ccc(OCc4ccccc4)cc3)ncnc2cn1 [GW281179X],potency estimated from few doses,"EGFR; compound concentrations: 100 nM and 1000 nM (sheet 'Samples'), CATDS: 0.48641322117949298",124 nM
same,potency estimated from few doses,"RIPK2; compound concentrations: 100 nM and 1000 nM (sheet 'Samples'), CATDS: 0.514367617378505",111 nM
CC(C)(C)c1ccc2nccc(Nc3cccc(O)c3)c2c1 [GW856795X],potency estimated from few doses,EPHA1,443 nM
same,potency estimated from few doses,EPHB3,1450 nM
same,potency estimated from few doses,FYN; CATDS: 0.110039828887459,960 nM
same,potency estimated from few doses,RET; CATDS: 0.126385665807943,634 nM
same,potency estimated from few doses,"RIPK2; compound concentrations: 100 nM and 1000 nM (sheet 'Samples'), CATDS: 0.476664898558677",52 nM
same,potency estimated from few doses,RIPK3; CATDS: 0.215705247056383,192 nM
same,potency estimated from few doses,TGFBR2,703 nM
COc1cc2ncn(-c3cc(OCc4ccc(S(C)(=O)=O)cc4)c(C(N)=O)s3)c2cc1OC [GW869979X],potency estimated from few doses,FECH; [1],2080 nM
same,potency estimated from few doses,IARS,2020 nM
same,potency estimated from few doses,NQO1; [1],2010 nM
same,potency estimated from few doses,PIK3CD,120 nM
same,potency estimated from few doses,PLK1; [1],1110 nM
